# The source made the active and inactive calls. Rule for the calls: active = hit-call score of the fitted dose curve at least 0.9, where 1 is the maximum; inactive = score below 0.9.
# Read-out: Lipoprotein lipase (LPL), LPL (gene 4023)
# Assay: LTEA_HepaRG_LPL: Life Technologies and Expression Analysis (LTEA) Assay for Lipoprotein lipase (LPL) using HepaRG (AID 2283515)
# Conditions: mRNA level, 48 h; actives raise or lower the signal
# Method: LTEA_HepaRG is a cell based, multiplexed-readout assay that uses HepaRG, a human liver cell line, with measurements taken at 48 hours after chemical dosing on a 96-well plate.LTEA_HepaRG_LPL is one of 102 assay component(s) measured in the LTEA HepaRG cell culture assay. It is a marker of Steatosis.Data from the assay component LTEA_HepaRG_LPL was analyzed into 1 endpoint. This assay endpoint, LTEA_HepaRG_LPL, was analyzed with bidirectional fitting relative to DMSO as the negative control and baseline of activity. Using a type of inducible reporter, measures of mRNA induction for gain or loss-of-signal activity can be used to understand regulation of transcription factor activity. To generalize the intended target to other relatable targets, this assay endpoint is annotated to the esterase intended target family, where the subfamily is lipase.
# A total of 1060 chemcials from the ToxCast library were tested in eight-point concentration-response experiments. Cell culture and cytotoxicity assays were conducted at Thermo Fisher Scientific's Custom Services facility (Madison, WI). A single lot of human HepaRG cells (Thermo Fisher Scientific, Frederick, MD) was used for the cell culture experiments. 96-well format collagen type I coated plates of human HepaRG cells were prepared using established methods. Briefly, cryopreserved HepaRG cells were thawed, plated at a density of approximately 100,000 cells/well in HepaRG Thaw, Plate, and General Purpose media (HPRG770, Thermo Fisher Scientific), and incubated for 48 hours. 0.5% DMSO was selected as vehicle control to balance the requisite need of DMSO in HepaRG cultures to maintain differentiation (for example, baseline metabolism, proportions of hepatocytes vs. cholangiocytes), while enabling further hepatic receptor pathway activation (for example, PXR and CAR) in response to chemical exposure. 48 hours after plating, the culture medium was replaced with HepaRG Serum-Free Incudtion Media. Cells were exposed to each test chemical in duplicate and maintained in CO2 incubators for another 48 hours. Chemical plates were thawed to room temperature and 200x concentrations of treatment groups were prepared. 8-point conentration-reponse curves were made with the highest exposure at 100 uM, followed by half-log dilutions, all in 0.5% DMSO. Each test plate contained variouse controls, induction positive controls (1mM phenobarbital), cytotoxicity positive controls ([…] aflatoxin B1), vehicle controls (0.5% DMSO), and total lysis controls (0.5% DMSO). Cell morphology images were taken using an Essen IncuCyte FLR automated microscope, with six 96-well plates imaged in about 24 minutes. Images were captured and exported and JPEG files. Spent culture media was transfered to black-well plates for the LDH assay, and remaining media was sorted at -80 C for later use. Cells were treated with RLT buffer and frozen until shipped for gene expression analysis. Total RNA was isolated from the cell suspension in 75 uL of Buffer RLT (Qiagen, Germantown, MD 20874) by Quintiles/Expression Analysis (Durham, NC) using a custom isolation procedure. Total RNA from each plate well was transferred to a preamplification plate. Fluidigm's 96.96 Dynamic ArrayTM (Fluidigm, Amsterdam, the Netherlands) technology was used for gene expression analyses by quantitative reverse transcription polymerase chain reaction (qRT-PCR, performed by Quintiles/Expression Analysis, Durham, NC)89. Standard TaqManTM Assays (Applied Biosystems/ThermoFisher Scientific, Foster City, CA) were used to assess the expression of 93 genes selected based on their selectivity and sensitivity to important hepatic receptors known to be modulated by environmental chemicals; importance in human hepatocyte functionality; and hepatotoxicity. […]
SMILES,outcome,AC50
CC(C)=CCC/C(C)=C\CO,inactive,–
COC(=O)c1ccccc1O,inactive,–
CC/C(=C\C(=N/O)C(N)=O)C(C)[N+](=O)[O-] (stereo not given),inactive,–
O=C(O)c1cccc(Oc2ccccc2)c1,inactive,–
Cc1c(-c2cccnc2)c2ccccc2n1CCCCC(=O)O,inactive,–
Fc1ccccc1[C@@H](F)COC1CCC(Nc2ncnc3[nH]ncc23)CC1 (stereo not given in full),–,28 µM (active)
CC(C)=CCCC(C)=CC=O,inactive,–
O=C(O)c1cc(N=Nc2ccc(S(=O)(=O)Nc3ccccn3)cc2)ccc1O,inactive,–
Nc1cccc(N)c1,inactive,–
CC(O)CN(CCN(CC(C)O)CC(C)O)CC(C)O (stereo not given),inactive,–
C=CCCCCCCCCC(=O)O,inactive,–
O=C1OC(=O)C2C3C=CC(C3)C12 (stereo not given),inactive,–
Cc1ccc(C)c(O)c1,inactive,–
CCn1nc(Cc2ccccc2)cc1C1CCN(C[C@H]2C[C@H](N(C)[C@@H](C(=O)O)C(C)C)C[C@@H]2c2cccc(F)c2)CC1,–,50 µM (active)
CCC(C)(C)C(=O)O[C@H]1C[C@@H](C)C=C2C=C[C@H](C)[C@H](CC[C@@H]3C[C@@H](O)CC(=O)O3)[C@H]21,inactive,–
COc1ccc(-n2nc(C(F)F)cc2-c2ccc(S(C)=O)cc2)cc1 (stereo not given),–,31.1 µM (active)
CC(C)=CCCC(C)CCO (stereo not given),inactive,–
O=C(CCCCCCCCc1cccnc1)N1CCC(C=C(c2ccccc2)c2ccccc2)CC1,–,12.8 µM (active)
Cn1c(=O)cc(Oc2ccc(F)cc2F)c2cnc(NCC(C)(C)O)nc21,–,9.98 µM (active)
CC(C)c1cccc(C(C)C)c1N1C(=O)c2ccc(O)cc2C1=O,–,83.4 µM (active)

SMILES,outcome,AC50
C[C@](N)(Cc1ccc(O)c(O)c1)C(=O)O,inactive,–
O=C(O)CC(O)C(=O)O (stereo not given),inactive,–
Clc1nc(Cl)c(Cl)c(Cl)c1Cl,inactive,–
COc1ccc(/C=C/S(=O)(=O)NC(=O)c2ccc(C)cc2Cl)cc1,inactive,–
COCCOc1cc2cc(C(=O)NC3CCN(C(C)C)CC3)n(CC(=O)Nc3ccc(Cl)cn3)c2cn1,–,8.93 µM (active)
Oc1ccc2c(c1)-c1ccccc1C2,–,25.2 µM (active)
Cn1c(=O)c2c(ncn2C)n(C)c1=O,inactive,–
CCNc1ccccc1,inactive,–
Cn1cnc([N+](=O)[O-])c1Sc1ncnc2nc[nH]c12,inactive,–
C1N2CN3CN1CN(C2)C3,inactive,–
CCCCCCCCCCCCc1ccccc1,inactive,–
CC[C@H]1CC[C@H](NCc2cc3c(cc2OC)[C@H]2C[C@H]2C(=O)N3C)[C@H](c2ccccc2)N1,–,50 µM (active)
CCCCCCc1ccc(O)cc1O,inactive,–
CC[C@H](C)C(=O)O[C@H]1C[C@@H](C)C=C2C=C[C@H](C)[C@H](CC[C@@H]3C[C@@H](O)CC(=O)O3)[C@H]21,inactive,–
O=c1n(CC2CO2)c(=O)n(CC2CO2)c(=O)n1CC1CO1 (stereo not given),inactive,–
O=C(OC[C@H]1O[C@@H](OC(=O)c2cc(O)c(O)c(OC(=O)c3cc(O)c(O)c(O)c3)c2)[C@H](OC(=O)c2cc(O)c(O)c(OC(=O)c3cc(O)c(O)c(O)c3)c2)[C@@H](OC(=O)c2cc(O)c(O)c(OC(=O)c3cc(O)c(O)c(O)c3)c2)[C@@H]1OC(=O)c1cc(O)c(O)c(OC(=O)c2cc(O)c(O)c(O)c2)c1)c1cc(O)c(O)c(OC(=O)c2cc(O)c(O)c(O)c2)c1,–,15.2 µM (active)
CC(C)CCO,inactive,–
CN(C)c1ccc(Cc2ccc(N(C)C)cc2)cc1,inactive,–
CNCc1ccc(NC(=O)c2c[nH]c3c2C(=O)CCC3)cc1,inactive,–
CCc1cc(SCc2sc(-c3ccc(C(F)(F)F)cc3)nc2CN2CCN(c3ccc(OC)cc3)CC2)ccc1OCC(=O)O,–,27.9 µM (active)
